Unmarked numbers belong to inactive results. Calls of active or inactive are those of the source.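 Rule for the calls, unless noted: active = mean inhibition over 43.08%, the solvent-only control mean plus 3 SD; inactive = the rest.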
What was measured:
[1] = molecular target: Nuclear receptor coactivator 3 (Homo sapiens) (UniProt Q9Y6Q9); experiment: SRC3 coactivator transcriptional activity inhibitors, confirmation, cell-based, luminescence, quadruplicate (AID 588792); conditions: HEK293 GAL4-SRC3 luciferase reporter, at 3.6 µM, active compounds read high;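 note: 0% = DMSO treated cells and 100% = gossypol at 36 µM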
[2] = tested on: transactivating tegument protein VP16 (Human herpesvirus 1), Gal4-VP16 luciferase reporter; experiment: VP16 transactivation inhibitors, counter-screen for SRC3 inhibitor project, cell-based, luminescence, high throughput (AID 588794; in the data active = inhibition above about 30%); conditions: mammalian cells, VP16-driven luciferase reporter luminescence; at 3.6 µM; active compounds read high

Sequence of Nuclear receptor coactivator 3 (Homo sapiens) (Q9Y6Q9 whole entry, looked up, the tested form may be a part): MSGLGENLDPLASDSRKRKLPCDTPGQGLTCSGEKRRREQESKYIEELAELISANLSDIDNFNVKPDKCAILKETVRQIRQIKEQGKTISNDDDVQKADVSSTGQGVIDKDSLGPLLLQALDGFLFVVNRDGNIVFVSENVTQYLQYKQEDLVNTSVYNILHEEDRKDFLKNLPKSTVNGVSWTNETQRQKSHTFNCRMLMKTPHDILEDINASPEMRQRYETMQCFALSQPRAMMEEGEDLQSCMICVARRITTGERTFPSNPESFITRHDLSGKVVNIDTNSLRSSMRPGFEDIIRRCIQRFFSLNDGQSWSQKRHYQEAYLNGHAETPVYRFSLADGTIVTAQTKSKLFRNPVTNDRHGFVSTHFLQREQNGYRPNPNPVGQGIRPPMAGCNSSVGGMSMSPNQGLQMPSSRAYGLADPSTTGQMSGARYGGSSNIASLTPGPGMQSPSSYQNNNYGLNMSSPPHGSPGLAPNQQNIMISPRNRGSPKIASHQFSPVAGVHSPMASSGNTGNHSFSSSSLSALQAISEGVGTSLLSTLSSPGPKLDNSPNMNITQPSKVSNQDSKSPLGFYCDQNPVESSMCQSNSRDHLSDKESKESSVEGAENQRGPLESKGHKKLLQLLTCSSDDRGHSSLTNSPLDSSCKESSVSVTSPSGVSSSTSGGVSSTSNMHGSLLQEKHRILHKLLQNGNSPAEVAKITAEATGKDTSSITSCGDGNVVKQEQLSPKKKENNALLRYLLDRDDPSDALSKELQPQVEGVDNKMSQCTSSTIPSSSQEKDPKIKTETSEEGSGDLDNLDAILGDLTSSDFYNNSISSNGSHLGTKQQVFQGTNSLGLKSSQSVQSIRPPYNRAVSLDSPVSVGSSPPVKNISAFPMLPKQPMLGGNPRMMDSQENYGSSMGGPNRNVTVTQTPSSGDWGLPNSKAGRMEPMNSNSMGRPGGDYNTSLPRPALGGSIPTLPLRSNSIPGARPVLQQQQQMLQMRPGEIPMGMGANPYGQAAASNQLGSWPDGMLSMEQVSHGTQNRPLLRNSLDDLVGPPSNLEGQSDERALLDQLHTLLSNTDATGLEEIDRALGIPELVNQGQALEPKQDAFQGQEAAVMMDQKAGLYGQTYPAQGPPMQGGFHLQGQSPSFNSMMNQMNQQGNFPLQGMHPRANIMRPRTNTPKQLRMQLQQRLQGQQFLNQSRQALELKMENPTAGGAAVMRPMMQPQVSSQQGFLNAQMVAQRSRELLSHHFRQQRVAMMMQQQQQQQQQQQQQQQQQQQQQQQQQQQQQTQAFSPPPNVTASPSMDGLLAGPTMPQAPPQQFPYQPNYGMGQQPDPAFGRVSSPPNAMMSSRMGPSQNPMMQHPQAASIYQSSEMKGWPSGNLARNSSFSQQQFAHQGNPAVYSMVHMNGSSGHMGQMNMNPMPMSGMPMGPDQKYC

Compound | inhibition [1] | inhibition [2]
CCN(CC(=O)Nc1ccccc1C(F)(F)F)C(=O)c1ccc(N2C(=O)CCC2=O)cc1 | -1.4% | 2.68%
Cc1ccc(C(=O)NC2c3ccccc3-c3ccccc32)cc1 | 11.3% | 12.1%
Cc1cc[n+](C(C)C(=O)c2ccc(-c3ccccc3)cc2)cc1 (stereo unspecified) | 8.52% | 32% (active)
O=C(CCl)NC1CCCc2ccccc21 (stereo unspecified) | 1.81% | -5.4%
CC1(C)CC2(CC(c3ccccc3F)c3cc(Cl)c(O)cc3O2)NC(=S)N1 (stereo unspecified) | 16.6% | 6.57%
N=c1c(C(=O)NCC2CCCO2)cc2c(=O)n3ccccc3nc2n1Cc1cccnc1 (stereo unspecified) | -8.73% | -5.19%
COc1cccc(/C=N/NC(=O)CNC(=O)C(c2ccccc2)c2ccccc2)c1O | 17.2% | 20.7%
COc1ccc(CN2C(=O)c3cccnc3C2=O)cc1S(=O)(=O)NCc1ccccc1 | 8.01% | -6.65%
COc1ccc(CCN2C(=O)C(Oc3ccccc3C)C2c2ccc3c(c2)OCO3)cc1 (stereo unspecified) | 2.45% | 8.58%
O=C(NC(=S)NNC(=O)c1cc2ccccc2cc1O)c1ccco1 | 26.9% | 61.6% (active)
CCOc1ccc(/C=C/C(O)=C2/C(=O)NC3(C)CC2c2ccccc2O3)cc1OC (stereo unspecified) | 25.5% | 39% (active)
CO[C@@]12[C@@H]3N[C@@H]3CN1C1=C(C(=O)C(N)=C(C)C1=O)[C@@H]2COC(N)=O | 35.1% | 22%
CCCCCCSc1ccc([C@H]2N[C@@](CC(C)C)(C(=O)OC)[C@H]3C(=O)N(C)C(=O)[C@@H]23)cc1OC | 4.49% | -10.5%
Cc1ccc(N/C(N)=N/c2nc(C)cc(C)n2)cc1 | -9.39% | -6.71%
O=C(C1CCC1)N1CCN(c2ccnc3cc(Cl)ccc23)CC1 | 17% | 6.97%
COc1ccc(CNS(=O)(=O)c2ccc3c(c2)N(C(C)=O)CC(C)S3)cc1 (stereo unspecified) | 7.83% | 11.6%
CCN(CC)c1ccc(Nc2nc(N3CCOCC3)c3ccccc3n2)cc1 | 4.45% | 20.2%

Compound | inhibition [1] | inhibition [2]
O=C(Cc1ccccc1)NNC(=O)Nc1cccc(Cl)c1 | 10.6% | -0.2%
O=[N+]([O-])c1ccccc1NC1CCN(Cc2ccccc2)CC1 | -4.81% | 0.87%
COc1cccc(/C=N/NC(=O)c2ccc(=O)n(C)c2)c1O | 12.1% | 9.91%
CN(C)c1cc[n+](CC(=O)Nc2ccc(Oc3ccccc3)cc2)cc1 | 15.7% | 20.2%
Cc1ccc(NC(=O)C(=Cc2ccc(C(=O)O)cc2)C(=O)Nc2ccc(C)cc2C)c(C)c1 | 32.6% | 46% (active)
O=C(NC(=S)Nc1cccc2cnccc12)c1ccccc1 | 51.4% (active) | 44.1% (active)
CC(=O)N1CCc2cc(S(=O)(=O)NCCC(=O)NCCc3ccc(Cl)cc3)ccc21 | -9.13% | 1.52%
O=C(Nc1sc2c(c1C(=O)O)CCCC2)c1ccc(F)cc1 | 0.98% | 27.5%
O=C(NN=Cc1cccc(O)c1O)c1ccccc1 | 23.7% | 21.5%
O=C(Nc1ccc(OC(F)(F)F)cc1)Nc1cccc([N+](=O)[O-])c1 | -15.5% | 1.65%
Cc1ccc(CNC(=O)CCc2ccc(S(=O)(=O)NC3CCCCC3)cc2)cc1 | 0.11% | 0.04%
COC(=O)c1ccccc1-c1ccc(C(c2c(C)[nH][nH]c2=O)c2c(C)[nH][nH]c2=O)o1 | 22.8% | -7.34%
C=C(C(=O)c1ccccc1)C(CC(=O)c1ccccc1)c1ccccc1 (stereo unspecified) | 25.9% | 41.1% (active)
O=[N+]([O-])c1ccc(S(=O)(=O)CC2CSc3nc4ccccc4n32)cc1 (stereo unspecified) | 15.6% | 18.6%
O=C(c1cc2sccc2n1Cc1ccccc1)N1CCN(c2nc3ccccc3s2)CC1 | 2.32% | 35.9% (active)
Cc1oc(S(=O)(=O)N(C)C)cc1C(=O)Nc1ccc(Cl)cc1 | -1.4% | 8.66%

Source: PubChem BioAssay
